This assay can be described thus: NCI Yeast Anticancer Drug Screen. Data for the mlh1 strain (AID 171).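 Further: 0% = growth of vehicle-treated control cultures of the same strain.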 To be noted: S. cerevisiae mlh1 strain growth inhibition, hits give high values. As for the experimental part:
Growth inhibition of yeast strains with defined genetic alterations is measured as a screen for potential anti-cancer activity. Selected strains with alterations in DNA damage repair or cell cycle control were exposed to compounds and growth inhibition was measured relative to vehicle treated controls. The strain used in this assay is mlh1

The values that follow come from PubChem BioAssay (NCI).

Compounds without any hit were thinned out: in the full panel of roughly 79,000, 15% have a hit. A number with no mark means an inactive call. Activity calls are given as the source filed them. No stated cut-off is given here; in the data, active means growth inhibition above about 70%; inactive means the rest.

Turning to `CCN(CC)CCN(C)CCc1ccc(Br)cc1`, the growth inhibition runs as follows: (at 1.2 µM) 7%; (at 3.7 µM) 13%; (at 11.0 µM) 31%; (at 33.0 µM) 60%; (at 100.0 µM) 94% (active).
The corresponding values for `O=Cc1ccc2c(c1)C(=O)c1ccccc1C2=O` are 2%, 1%, 10%, 44% and 82% (active).
Turning to `COc1ccc(C(NCCNC(c2ccc(OC)c(OC)c2)c2cc3c(cc2O)OCO3)c2cc3c(cc2O)OCO3)cc1OC` (stereo not given), the growth inhibition was 2% (at 1.2 µM); 1% (at 3.7 µM); 12% (at 11.0 µM); 84% (active) (at 33.0 µM); 99% (active) (at 100.0 µM).
On to `CC(=O)Nc1ccc2c(c1)Cc1cc(N=C3C=CC(=O)O3)ccc1-2`, for which the growth inhibition was 12% (at 1.2 µM); 25% (at 3.7 µM); 93% (active) (at 11.0 µM); 99% (active) (at 33.0 µM); 99% (active) (at 100.0 µM).
As to `C(=Nc1ccc(-c2cc(-c3ccccc3)nc3ccc4ccccc4c23)cc1)c1ccccc1`, the growth inhibition reads like this: (at 1.2 µM) 8%; (at 3.7 µM) 17%; (at 11.0 µM) 9%; (at 33.0 µM) -8%; (at 100.0 µM) 9%.
For the compound `Cc1ccc(NC(c2ccccc2)c2ccc3cccnc3c2O)cc1` (stereo not given), the growth inhibition runs as follows: (at 1.2 µM) 2%; (at 3.7 µM) 2%; (at 11.0 µM) 3%; (at 33.0 µM) -22%; (at 100.0 µM) 9%.
On to `O=C(O)c1cc2ccc(Cl)cc2c(O)c1C1=CCCCC1`, for which the growth inhibition is 26% (at 1.2 µM); 24% (at 3.7 µM); 41% (at 11.0 µM); 68% (at 33.0 µM); 87% (active) (at 100.0 µM).
The like results for `CCCCN(CCCC)C(=O)/C=C/c1ccccc1` were, in that order, -9%, -4%, -5%, 18% and 85% (active).
